For assay [1], the target named is Progesterone receptor (Homo sapiens) (UniProt P06401). Put plainly: qHTS assay to identify small molecule agonists of the progesterone receptor (PR) signaling pathway (AID 1346784; calls by dose curve; further: nearly all actives have a fitted effect of over 30% in size). The method, boiled down: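 PR-UAS-bla HEK 293T cells (beta-lactamase reporter under UAS) in 2% charcoal-stripped FBS, dosed with 23 nL compound after 6 hr, incubated 16hr at 37C. LiveBLAzer B/G FRET substrate added, fluorescence read after 2 hours.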
Sequence of Progesterone receptor (Homo sapiens) (P06401 whole entry, looked up): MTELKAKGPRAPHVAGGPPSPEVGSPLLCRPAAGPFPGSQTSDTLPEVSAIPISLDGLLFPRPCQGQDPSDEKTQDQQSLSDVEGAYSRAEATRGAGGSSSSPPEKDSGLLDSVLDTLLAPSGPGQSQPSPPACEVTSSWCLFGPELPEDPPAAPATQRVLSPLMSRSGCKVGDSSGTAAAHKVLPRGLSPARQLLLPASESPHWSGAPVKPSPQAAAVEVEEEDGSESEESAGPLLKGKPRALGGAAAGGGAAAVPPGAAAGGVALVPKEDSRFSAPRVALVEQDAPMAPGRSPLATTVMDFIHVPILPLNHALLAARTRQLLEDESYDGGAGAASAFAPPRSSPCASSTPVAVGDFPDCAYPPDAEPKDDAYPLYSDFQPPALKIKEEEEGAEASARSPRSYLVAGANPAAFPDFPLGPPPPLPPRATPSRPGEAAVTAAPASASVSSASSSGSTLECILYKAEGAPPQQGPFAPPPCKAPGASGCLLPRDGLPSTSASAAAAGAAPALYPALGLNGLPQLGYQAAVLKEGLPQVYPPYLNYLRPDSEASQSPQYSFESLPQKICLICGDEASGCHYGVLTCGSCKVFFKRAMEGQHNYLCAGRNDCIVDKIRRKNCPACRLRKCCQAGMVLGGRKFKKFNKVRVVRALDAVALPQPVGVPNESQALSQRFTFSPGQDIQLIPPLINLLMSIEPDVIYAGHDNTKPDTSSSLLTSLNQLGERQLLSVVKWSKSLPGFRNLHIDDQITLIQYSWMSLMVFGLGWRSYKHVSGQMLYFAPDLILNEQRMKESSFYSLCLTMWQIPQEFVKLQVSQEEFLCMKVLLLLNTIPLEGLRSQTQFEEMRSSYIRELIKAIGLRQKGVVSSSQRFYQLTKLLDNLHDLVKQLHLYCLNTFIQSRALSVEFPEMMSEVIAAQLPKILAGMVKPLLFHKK

Assay [2] can be described thus: qHTS assay to identify small molecule agonists of the progesterone receptor (PR) signaling pathway - cell viability counter screen (AID 1346799; calls by dose curve; further: nearly all actives have a fitted effect of over 45% in size; further: potency means the concentration at half of the fitted maximal effect). The method, boiled down:
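Counter screen in the PR-UAS-bla HEK293T wells (2% charcoal-stripped FBS, 16 h compound exposure at 37 C) after the bla read. CellTiter-Glo added, 30 min at room temperature, luminescence read as cell viability.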
A general note: In qHTS, concentration-response curves come from the screen itself.

Assay [3] can be described thus: qHTS assay to identify small molecule antagonists of the TGF-beta/Smad signaling pathway - cell viability counter screen (AID 1346824). Further: nearly all actives have a fitted effect of over 50% in size. Further: potency means the concentration at half of the fitted maximal effect. The method, boiled down: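 Cytotoxicity counter-screen run in the same wells as the beta-lactamase Smad reporter read: CellTiter-Glo luminescence after 30 min at room temperature. HEK 293T SBE-bla cells had 5 hr compound exposure at 37 C with TGF-beta1 (0.25 ng/mL stock).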

The nature of assay [4]: qHTS assay to identify small molecule agonists of the TGF-beta/Smad signaling pathway - cell viability counter screen (AID 1346829). Further: nearly all actives have a fitted effect of over 45% in size. Further: potency means the concentration at half of the fitted maximal effect. The method, boiled down:
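After overnight seating at 37 C and 5% CO2, reporter cells got compounds for 5 hr and FRET substrate for 2 hr; cell viability then came from CellTiter-Glo luminescence.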

Assay [5] can be described thus: qHTS assay to identify small molecule agonists of the TGF-beta/Smad signaling pathway (AID 1346859; active means well fitted activation curve with a large enough effect in the signal ratio in the repeat runs, not every such curve was filed as active; the % refers to the signal ratio; further: series mostly up to about 77 µM). The method, boiled down: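 SBE-bla HEK293T cells plated overnight, then compound exposure for 5 h at 37 C. Beta-lactamase reporter read with LiveBLAzer B/G FRET substrate after 2 h at room temperature, fluorescence at 405 nm excitation, 460/530 nm emission.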
The target in assay [6] is Thyrotropin-releasing hormone receptor (Homo sapiens) (UniProt P34981). The experiment in a line: qHTS assay to identify small molecule antagonists of the thyrotropin-releasing hormone receptor (TRHR) signaling pathway (AID 1346877; active means well fitted inhibition curve with a large enough effect in the repeat runs, not every such curve was filed as active; further: series mostly up to about 51 µM). In short, it runs like this: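 Cells (TRHR-HEK293) are plated and kept 18 h at 37 °C/5% CO2. A calcium-sensitive dye is added for 2 h, compound follows for 5 min at room temperature, and TRH is then given at 1 nM final.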
Sequence of Thyrotropin-releasing hormone receptor (Homo sapiens) (P34981 whole entry, looked up): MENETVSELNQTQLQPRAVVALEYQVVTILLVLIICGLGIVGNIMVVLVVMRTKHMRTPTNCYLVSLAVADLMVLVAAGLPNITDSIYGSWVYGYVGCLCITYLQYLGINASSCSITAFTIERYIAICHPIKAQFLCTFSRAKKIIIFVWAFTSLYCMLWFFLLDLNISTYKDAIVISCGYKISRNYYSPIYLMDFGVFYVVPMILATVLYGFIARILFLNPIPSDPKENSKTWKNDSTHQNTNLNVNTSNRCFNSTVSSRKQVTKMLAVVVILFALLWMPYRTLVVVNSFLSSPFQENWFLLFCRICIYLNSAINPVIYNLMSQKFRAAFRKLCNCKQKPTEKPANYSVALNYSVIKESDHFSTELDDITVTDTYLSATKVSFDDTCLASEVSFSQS

Assay [7] shares this target. Put plainly: qHTS assay to identify small molecule agonists of the thyrotropin-releasing hormone receptor (TRHR) signaling pathway (AID 1346891; calls by dose curve; further: series mostly up to about 58 µM). The method, boiled down: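 HEK293 cells expressing TRHR plated 18 h at 37 C/5% CO2, calcium dye-loaded 2 h at 37 C, then compound added (agonist mode); kinetic calcium fluorescence read 3 min at 1 s intervals; 15 concentrations in triplicate.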

The nature of assay [8]: Human pregnane X receptor (PXR) small molecule agonists, qHTS cell viability counter screen (AID 1346977). Further: nearly all actives have a fitted effect of over 50% in size. Further: potency means the concentration at half of the fitted maximal effect. In short, it runs like this: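 PXR-Luc HepG2 cells (2,000/well, 5% charcoal-stripped FBS) preincubated 5 hr, then exposed to compounds 24 hr at 37 C. Viability read in the same wells by CellTiter-Fluor fluorescence, reagent added at 23 hr, 1 hr incubation.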
Assay [9] in a line: qHTS assay to identify small molecule antagonists of the progesterone receptor (PR) signaling pathway - cell viability counter screen (AID 1346798). Further: nearly all actives have a fitted effect of over 50% in size. Further: potency means the concentration at half of the fitted maximal effect. In short, it runs like this: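 PR-UAS-bla HEK293T cells, 3,000/well in 2% charcoal-stripped FBS medium, dosed with compounds plus R5020 agonist and incubated 16 h at 37C. Viability then measured in the same wells by CellTiter-Glo luminescence after 30 min at RT.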

The target in assay [10] is Progesterone receptor (Homo sapiens) (UniProt P06401). The experiment in a line: qHTS assay to identify small molecule antagonists of the progesterone receptor (PR) signaling pathway (AID 1346795; active means well fitted inhibition curve with a large enough effect in the signal ratio in the repeat runs, not every such curve was filed as active; the % refers to the signal ratio; further: potency means the concentration at half of the fitted maximal effect). In short, it runs like this:
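PR-UAS-bla HEK293T cells with beta-lactamase reporter under UAS control, in 2% charcoal-stripped FBS, treated with compounds plus 1 nM promegestone (R5020, final) for 16 hr at 37C. Read-out: FRET beta-lactamase substrate fluorescence after 2 hr at room temperature.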

Results filed as inconclusive are left out. The source holds several records for some structures; these can differ, active in one and inactive in another. Activity calls are given as the source filed them. Unless noted, the call rests on the fitted dose curve; in most records, active means well fitted curve in the direction sought with a large enough effect in the repeat runs; inconclusive means weak or mixed curves; inactive means no such curve, though single readings can be large; an effect the other way counts as inactive or inconclusive.

Turning to `CCOP(=S)(OCC)Oc1nc(Cl)c(Cl)cc1Cl`, the Potency result in assay [1], in [3], in assay [4], in assay [6], in assay [7] and in assay [8] was “inactive” each time. The Potency in assay [2] is 61.3 µM (active) and inactive. In addition, in assay [5], the outcome was inactive.
As for `CCC(C)(NC(=O)c1cc(Cl)c(C)c(Cl)c1)C(=O)CCl` (centres undefined), the Potency entry in assay [1], in assay [9], in [2], in assay [3], in assay [4] and in assay [6] was “inactive” in each case. Further, the Potency result in [7] was “inactive”.
For the compound `CCCC(=O)Cl`, the Potency result in [1], in assay [2], in assay [3], in [4], in assay [6] and in assay [7] was “inactive” throughout. For the same compound, the Potency entry in assay [8] was “inactive”. The result in [5] was inactive.
Turning to `O=C(NC(=O)c1c(F)cccc1F)Nc1cc(Cl)c(Oc2ncc(C(F)(F)F)cc2Cl)c(Cl)c1`, the Potency entry in assay [1], in assay [9], in assay [2], in assay [3], in [4] and in [6] was “inactive” throughout. Besides, the Potency entry in assay [7] and in assay [8] was “inactive” each time.
For the compound `O=[Se]=O`, the Potency entry in assay [1], in assay [9], in assay [2], in [6] and in assay [7] was “inactive” in each case. For the same compound, the values for the Potency in assay [3], in [4] and in [8] were 9.7 µM (active), 4.86 µM (active) and 24.2 µM (active), respectively.
For `c1cc2ccc3cccc4ccc(c1)c2c34`, the Potency entry in assay [1], in assay [4], in assay [6], in [7] and in assay [8] was “inactive” throughout. The Potency in [2] was 28.6 µM (active). Besides, in [5], the call was inactive.
Consider `CC1(C)[C@H](C=C(Cl)Cl)[C@@H]1C(=O)O[C@@H](C#N)c1cccc(Oc2ccccc2)c1`, for which the Potency result in assay [1], in [9], in [3], in assay [4], in assay [6] and in assay [7] was “inactive” throughout. Also, the Potency entry in assay [8] was “inactive”. In assay [5], the compound was called inactive.
For the compound `O=[N+]([O-])c1cc(C(F)(F)F)cc([N+](=O)[O-])c1Cl`, the Potency result in assay [1], in assay [3], in assay [4], in assay [6] and in assay [7] was “inactive” throughout. The Potency in assay [2] was 13.7 µM (active). Besides, the compound was classed as inactive in [5].
As to `BrCC(Br)C1CCC(Br)C(Br)C1` (centres undefined), the Potency result in assay [1], in assay [9], in assay [2], in assay [4], in assay [6] and in assay [7] was “inactive” each time. Further, the Potency entry in assay [8] was “inactive”. In [5], the compound was called inactive.
For the compound `O=Cc1ccc(Cl)cc1Cl`, the Potency result in assay [1], in assay [2], in [3], in [4], in assay [6] and in assay [7] was “inactive” throughout. The Potency result in assay [8] was “inactive”. The call in assay [5] was inactive.
As for `C=CC(=O)NCNC(=O)C=C`, the Potency entry in assay [1], in assay [9], in [4], in [6], in [7] and in assay [8] was “inactive” throughout. For the same compound, in assay [5], the result was inactive.
Take `COC(N)=O`: the Potency entry in assay [1], in [3], in assay [4], in assay [6], in assay [7] and in assay [8] was “inactive” in each case. Also, the Potency in assay [9] is 43.3 µM (active). For the same compound, the result in assay [5] was inactive.
Consider `OCCCBr`, for which the Potency entry in assay [1], in [3], in assay [4], in [6], in [7] and in assay [8] was “inactive” throughout. Besides, the call in [5] was inactive.
Take `COC(=O)C(C)N(C(=O)Cc1ccccc1)c1c(C)cccc1C` (centres undefined): the Potency entry in assay [1], in assay [9], in assay [3], in assay [4], in [6] and in assay [7] was “inactive” throughout. Also, the Potency entry in [8] is “inactive”.
In the case of `C=CC(=O)OC(C)(C)C`, the Potency result in assay [9], in [2], in [4], in assay [6], in assay [7] and in [8] was “inactive” each time. In addition, the outcome in assay [5] was inactive.
With `O=C(O)C(F)(F)C(F)(F)C(F)(F)C(F)(F)C(F)(F)C(F)(F)C(F)(F)C(F)(F)C(F)(F)C(F)(F)F`, the Potency result in [10], in assay [9], in assay [3], in [4], in assay [6] and in assay [7] was “inactive” each time. Also, the Potency entry in assay [8] was “inactive”. Also, the result in assay [5] was inactive.
As for `O=C=Nc1ccc(Cl)cc1`, the Potency result in assay [3], in assay [4], in assay [6], in assay [7] and in [8] was “inactive” each time. Further, the result in assay [5] was inactive.
For the compound `Cc1ccc(-c2c(Cl)nc(C#N)n2S(=O)(=O)N(C)C)cc1`, the Potency is 8.63 µM (active) in assay [9] and 43.2 µM (active) in assay [8]. Besides, the Potency result in [3] and in [4] was “inactive” throughout. Besides, the result in assay [5] was inactive.
In the case of `Clc1ccc(C2(Cn3cncn3)CC(Br)CO2)c(Cl)c1` (centres undefined), the Potency result in assay [3] and in assay [4] was “inactive” in each case. Further, in [5], the call was inactive.
As to `COP(=S)(Oc1cc(Cl)c(Br)cc1Cl)c1ccccc1` (centres undefined), the Potency entry in assay [9], in assay [3], in [4], in assay [6], in assay [7] and in assay [8] was “inactive” throughout. The result in assay [5] was inactive.
Take `COc1nn(C(=O)NS(=O)(=O)c2ccccc2OC(F)(F)F)c(=O)n1C`: the Potency entry in assay [9], in assay [2], in [3], in assay [4], in [6] and in [7] was “inactive” throughout. Besides, the Potency entry in [8] was “inactive”. Further, the compound was classed as inactive in [5].
For the compound `O=C(NCc1cccnc1)Nc1ccc([N+](=O)[O-])cc1`, the Potency in assay [9] was 24.3 µM (active); in [2], 43.3 µM (active). The Potency result in assay [6], in [7] and in assay [8] was “inactive” throughout.
Consider `CC[C@H]1C[C@H]2[C@@H]3CCC4=CC(=O)CC[C@@H]4[C@H]3CC[C@]2(C)[C@H]1O`, for which the Potency entry in assay [9], in [3], in [4] and in assay [8] was “inactive” throughout. The compound was called inactive in assay [5].
On to `COP(=S)(OC)Oc1cc(Cl)c(I)cc1Cl`, for which the Potency in assay [10] was 21.7 µM (active). Also, the Potency result in assay [3] and in [4] was “inactive” each time. Also, the outcome in [5] was inactive.

Values taken from PubChem BioAssay (Tox21).
